Assay results published in PubChem BioAssay (NCATS).
Unmarked numbers belong to inactive results. Results filed as inconclusive are left out. Active and inactive are the calls of the source. Unless noted, calls come from the whole dose curve; as a rule, active = well fitted curve in either direction with a large enough effect (not every such curve was filed as active); inconclusive = small, poorly fitted or top-dose-only effect, or another doubt; inactive = flat fitted curve, though single readings scatter.

Legend:
[1] = molecular target: Lysosomal acid glucosylceramidase (Homo sapiens) (UniProt P04062); test: Glucocerebrosidase-p2 (AID 348; in the data active = potency below about 10 µM; note: potency is the fitted concentration of half-maximal effect); conditions: purified GBA, blue fluorogenic substrate, 40 min
In short: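 Normal human glucocerebrosidase (0.2 nM) with blue fluorogenic substrate (80 uM final) in citrate/phosphate pH 5.9 with 10mM sodium taurocholate, 0.01% tween-20; 40 min RT, NaOH/glycine stop; fluorescence Ex 365/Em 440; AC50 from a titration from 0.6 nM upwards.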

[2] = AP1 Signaling Pathway (AID 357); conditions: ME-180 AP-1-bla reporter, EGF-induced, beta-lactamase ratio, 5 h; at 7.69 µM (top of the series) unless noted;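 note: ME-180 reporter cells stimulated with EGF at its EC50 level; % is set by controls: 0 for no effect and ±100 for the full control effect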
In short: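 In this screen, ME-180 cells in Opti-MEM with 0.5% dialyzed FBS received EC50 EGF and compound titrations for 5 h. AP-1 reporter beta-lactamase was detected via CCF4 ratio, giving AC50 for positive and negative modulators.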

[3] = molecular target: Cytochrome P450 1A2 (Homo sapiens) (UniProt P05177); test: p450-cyp1a2 (AID 410; calls by dose curve;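 note: -100% = full effect of reference inhibitor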); conditions: recombinant CYP1A2, luciferin-ME demethylation, luminescence; series mostly up to 11.4 µM
In short: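 O-Demethylation of luciferin 6' methyl ether by human CYP1A2 is monitored as luciferase luminescence. Substrate sits at Km (100uM); enzyme is 20nM. Values are scaled to 57 uM furafylline as maximal inhibition.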

[4] = NFAT Signaling Pathway (AID 444); conditions: Jurkat NFAT-bla M1, carbachol, beta-lactamase ratio, 5 h; at 7.69 µM (top of the series) unless noted;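 note: carbachol stimulus at about its EC50 of 1 µM final; % is set by controls: 0 for no effect and ±100 for the full control effect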
In short: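 Jurkat cells with NFAT-driven β-lactamase reporter and co-expressed M1 receptor, stimulated with carbachol (final 1 uM, ~EC50), compound titration, 5 h at 37 °C. CCF4 loaded 1 h at RT; 460/530 nm ratio gave %activity and AC50.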

[5] = Stat Signaling Pathway (AID 446); conditions: ME-180 (cervical carcinoma) SIE beta-lactamase reporter, IL-6 stimulated, 5 h; at 7.69 µM (top of the series) unless noted;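 note: ME-180 cervical cancer cells given 40 pM IL-6 alongside compound; SIE-controlled beta-lactamase reporter measured as 460/530 nm FRET emission ratio; % is set by controls: 0 for no effect and ±100 for the full control effect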
In short: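 Normalization used AC90 stimulation (300 pM IL-6) and AC90 inhibition (125 nM pan-JAK inhibitor at 40 pM IL-6). The underlying signal is SIE-driven beta-lactamase in ME-180 cells after 5 h IL-6 exposure with compound.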

[6] = molecular target: Glucocorticoid receptor (Homo sapiens) (UniProt P04150); test: GR-GFP Redistribution (AID 450;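 active = compounds whose dose series gives a full or clear partial fitted curve of increased nuclear translocation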; note: potency is the fitted concentration of half-maximal effect); conditions: U2OS GR-GFP nuclear translocation, laser cytometry, 2 h
[7] = molecular target: Glucocorticoid receptor (Homo sapiens) (UniProt P04150); test: GR-EFC Redistribution (AID 451; calls by dose curve; note: potency is the fitted concentration of half-maximal effect); conditions: CHO-K1 GR-EFC translocation, beta-gal luminescence, 2 h
In short: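 CHO-K1 cells expressing nuclear EA and GR-ED fragments of b-gal; compounds titrated up to 46 uM final, 2 h at 37 C. GR nuclear translocation read as complemented b-gal luminescence after 1 h RT detection.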

[8] = molecular target: Mitogen-activated protein kinase 10 (Mus musculus) (UniProt Q61831); test: JNK3 AlphaScreen Assay (AID 530); conditions: JNK3 lysate, c-Jun phosphorylation; series mostly up to 11.4 µM;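 note: kinase came from lysate of stimulated human HepG2 cells; signal reports phosphorylation of biotinylated GST-cJun 1-79 at Ser73 with 10 µM ATP; % is set by controls: 0 for no effect and ±100 for the full control effect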
In short: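 Activity was read by AlphaScreen after JNK3-containing HepG2 lysate (cytokine pre-activated) phosphorylated biotinylated GST-cJun with 10 uM ATP at room temperature. Phospho-Ser73 cJun antibody with Protein-A acceptor beads provided detection.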

[9] = molecular target: 3',5'-cyclic-AMP phosphodiesterase 4B (Homo sapiens) (UniProt Q07343); test: qHTS Assay for Inhibitors of PDE-IV (AID 607; active = well fitted activation curve with a large enough effect in the main read-out, with a control signal flat, not every such curve was filed as active; note: % of control where 0% means no effect); conditions: HEK293 ACTOne CNG channel cells, membrane potential fluorescence; series mostly up to 22.9 µM
In short: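 HEK293 ACTOne cells with CNG channel (1000/well), endogenous PDE4; membrane potential dye, compounds up to 22.9 uM final. Fluorescence Ex 535/Em 590; RO 20-1724 (100 uM final) as reference.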

Sequence of Cytochrome P450 1A2 (Homo sapiens) (P05177 whole entry, looked up): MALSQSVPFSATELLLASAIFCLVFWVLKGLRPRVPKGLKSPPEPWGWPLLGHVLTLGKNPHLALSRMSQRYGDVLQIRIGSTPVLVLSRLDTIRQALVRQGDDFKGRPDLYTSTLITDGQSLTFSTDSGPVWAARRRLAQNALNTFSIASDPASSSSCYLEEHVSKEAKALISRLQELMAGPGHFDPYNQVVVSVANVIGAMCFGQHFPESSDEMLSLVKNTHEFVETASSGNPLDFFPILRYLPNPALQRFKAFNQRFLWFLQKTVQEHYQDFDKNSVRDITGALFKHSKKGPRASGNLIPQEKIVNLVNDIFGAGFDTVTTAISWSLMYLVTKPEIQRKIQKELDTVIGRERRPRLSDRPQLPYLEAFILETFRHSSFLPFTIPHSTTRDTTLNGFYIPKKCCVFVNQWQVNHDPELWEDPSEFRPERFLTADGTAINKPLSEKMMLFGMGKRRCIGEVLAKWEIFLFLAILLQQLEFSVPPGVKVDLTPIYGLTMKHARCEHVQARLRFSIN
Sequence of Glucocorticoid receptor (Homo sapiens) (P04150 whole entry, looked up, the tested form may be a part): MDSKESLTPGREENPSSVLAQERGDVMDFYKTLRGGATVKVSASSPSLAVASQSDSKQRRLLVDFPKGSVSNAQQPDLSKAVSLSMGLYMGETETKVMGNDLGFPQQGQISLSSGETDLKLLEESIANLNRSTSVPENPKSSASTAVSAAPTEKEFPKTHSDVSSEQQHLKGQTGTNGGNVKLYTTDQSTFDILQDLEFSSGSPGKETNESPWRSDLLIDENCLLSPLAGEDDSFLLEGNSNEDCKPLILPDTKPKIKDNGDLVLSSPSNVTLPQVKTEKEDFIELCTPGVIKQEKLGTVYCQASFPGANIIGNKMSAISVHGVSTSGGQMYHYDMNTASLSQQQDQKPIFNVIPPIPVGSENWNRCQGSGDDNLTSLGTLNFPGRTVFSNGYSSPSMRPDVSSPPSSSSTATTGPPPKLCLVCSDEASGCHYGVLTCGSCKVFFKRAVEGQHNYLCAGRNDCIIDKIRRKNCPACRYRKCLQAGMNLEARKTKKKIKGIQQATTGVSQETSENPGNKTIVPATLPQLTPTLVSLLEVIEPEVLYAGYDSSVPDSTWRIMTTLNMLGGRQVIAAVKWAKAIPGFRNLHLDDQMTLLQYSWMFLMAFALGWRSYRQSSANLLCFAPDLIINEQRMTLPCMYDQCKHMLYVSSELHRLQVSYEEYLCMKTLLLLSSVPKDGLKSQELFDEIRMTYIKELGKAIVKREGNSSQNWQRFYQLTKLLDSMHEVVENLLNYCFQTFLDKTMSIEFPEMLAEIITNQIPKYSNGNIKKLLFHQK
Sequence of Lysosomal acid glucosylceramidase (Homo sapiens) (P04062 whole entry, looked up): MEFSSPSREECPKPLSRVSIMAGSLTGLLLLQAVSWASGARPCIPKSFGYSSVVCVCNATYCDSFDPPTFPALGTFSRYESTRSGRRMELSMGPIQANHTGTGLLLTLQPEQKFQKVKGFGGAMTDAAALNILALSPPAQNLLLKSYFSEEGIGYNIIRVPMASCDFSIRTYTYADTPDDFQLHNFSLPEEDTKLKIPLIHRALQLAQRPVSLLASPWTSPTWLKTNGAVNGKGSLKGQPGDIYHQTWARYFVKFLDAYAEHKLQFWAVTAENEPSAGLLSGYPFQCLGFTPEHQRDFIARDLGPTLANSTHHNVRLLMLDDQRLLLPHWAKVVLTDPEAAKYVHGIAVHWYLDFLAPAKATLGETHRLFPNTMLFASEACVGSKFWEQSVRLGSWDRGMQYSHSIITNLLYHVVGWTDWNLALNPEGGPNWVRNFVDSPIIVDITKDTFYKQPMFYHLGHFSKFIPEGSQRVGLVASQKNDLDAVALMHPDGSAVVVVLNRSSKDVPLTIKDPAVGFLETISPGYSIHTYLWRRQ
Sequence of 3',5'-cyclic-AMP phosphodiesterase 4B (Homo sapiens) (Q07343 whole entry, looked up): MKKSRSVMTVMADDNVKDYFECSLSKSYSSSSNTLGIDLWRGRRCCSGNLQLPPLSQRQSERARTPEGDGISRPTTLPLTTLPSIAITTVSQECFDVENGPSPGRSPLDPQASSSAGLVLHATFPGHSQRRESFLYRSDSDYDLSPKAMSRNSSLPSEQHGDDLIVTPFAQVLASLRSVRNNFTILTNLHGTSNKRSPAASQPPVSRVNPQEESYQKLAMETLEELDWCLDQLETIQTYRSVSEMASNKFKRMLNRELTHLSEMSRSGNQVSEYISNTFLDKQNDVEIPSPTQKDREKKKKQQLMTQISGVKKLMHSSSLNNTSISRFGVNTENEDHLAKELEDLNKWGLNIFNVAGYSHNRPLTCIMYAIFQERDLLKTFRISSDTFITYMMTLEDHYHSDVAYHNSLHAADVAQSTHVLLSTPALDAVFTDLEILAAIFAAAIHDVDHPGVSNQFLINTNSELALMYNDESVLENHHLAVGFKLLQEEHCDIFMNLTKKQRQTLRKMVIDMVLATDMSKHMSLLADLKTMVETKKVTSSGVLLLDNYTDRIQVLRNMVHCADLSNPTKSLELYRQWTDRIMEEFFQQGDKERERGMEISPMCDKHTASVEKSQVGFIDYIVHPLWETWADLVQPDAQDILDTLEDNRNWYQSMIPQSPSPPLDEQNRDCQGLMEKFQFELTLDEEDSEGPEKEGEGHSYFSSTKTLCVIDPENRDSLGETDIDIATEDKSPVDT

Row | SMILES | Potency [1] | activity change, negative = inhibition [2] | activity change, negative = inhibition [3] | activity change, negative = inhibition [4] | activity, negative = inhibition [5] | Potency [6] | Potency [7] | Potency [8] | Potency [9] | Potency [3]
1 | CC12CC[C@@H]3c4ccc(OP(=O)(O)O)cc4CCC3C1CCC2=O (stereo not given in full) | > 11.4 µM | 2.65% | -13.4% [at 2.29 µM] | 10.4% | -5.93% | > 46 µM | > 9.22 µM | inactive | inactive | 
2 | C[C@@H](N1CCOCC1)[C@@](O)(c1ccccc1)c1ccccn1 | > 11.4 µM | 2.55% | -2.5% [at 2.29 µM] | 12.6% | 4.17% | > 46 µM | > 9.22 µM | inactive | inactive | 
3 | NC(N)=NNC(=O)C(=O)O | > 11.4 µM | 2.05% |  | 4.61% | 2.14% | > 46 µM | > 9.22 µM | inactive | inactive | inactive
4 | CC(C)(N=NC(C)(C)C1=NCCN1)C1=NCCN1 | > 11.4 µM | 3.01% |  | 7.08% | 3.73% | > 46 µM | > 9.22 µM | inactive | inactive | inactive
5 | CC(C)[C@@H](C)/C=C\[C@@H](C)[C@@H]1CC[C@H]2C3=CC=C4C[C@@H](O)CC[C@]4(C)[C@H]3CC[C@]21C | > 11.4 µM | -3.49% |  | 25.1% | -5.31% | > 46 µM | > 9.22 µM | inactive | inactive | inactive
6 | Cc1ccc(S(=O)(=O)N=Nc2c(O)[nH]c3cc(O)c(C(=O)O)cc23)cc1 | > 11.4 µM | -1.74% | -15.8% [at 2.29 µM] | 7.79% | 0.979% | > 46 µM | > 9.22 µM | inactive | inactive | 
7 | CC(C)Cn1cnc2c(Sc3c([N+](=O)[O-])ncn3C)nc(N)nc21 | > 11.4 µM | -3.59% | 8.1% [at 2.29 µM] | -13.9% | 11.4% | > 46 µM | > 9.22 µM | inactive | inactive | 
8 | CC(C)(CC(=O)Nc1ccccc1)C(=O)O | > 11.4 µM | -3.37% |  | -4.05% | 2.37% | > 46 µM | > 9.22 µM | inactive | inactive | inactive
9 | CC(=O)/C(=N\N=C(N)N)c1ccccc1 | > 11.4 µM | 8.04% | -17.2% [at 2.29 µM] | -0.66% | 7.52% | > 46 µM | > 9.22 µM | inactive | inactive | 
10 | C[C@@H](CSC(=N)N)C(N)=O | > 11.4 µM | -3.05% | -6.6% [at 2.29 µM] | 13.8% | 9.57% | > 46 µM | > 9.22 µM | inactive | inactive | 
11 | NCc1nnn(Cc2ccccc2)c1N | > 11.4 µM | 2.56% |  | 19.4% | -5.08% | > 46 µM | > 9.22 µM | inactive | inactive | inactive
12 | CCOC(=O)[C@]1(CC(=O)O)CCCC1=O | > 11.4 µM | -0.0726% |  | -7.19% | -19.1% | > 46 µM | > 9.22 µM | inactive | inactive | inactive
13 | NCCNC(=S)S | 9.83 µM (active) | 3.85% | -13.2% [at 2.29 µM] | -0.808% | -0.434% | > 46 µM | > 9.22 µM | inactive | inactive | 
14 | O=C(O)CCNc1ccccc1C(=O)O | > 11.4 µM | -0.595% |  | 4.52% | 6.23% | > 46 µM | > 9.22 µM | inactive | inactive | inactive
15 | O=C(O)[C@@H]1CCCN1Cc1c[nH]c2ccccc12 | > 11.4 µM | 6.54% |  | 6.95% | 3.95% | > 46 µM | > 9.22 µM | inactive | inactive | inactive
